In PubChem BioAssay (NCATS):
Records with an inconclusive call do not appear. Activity calls are given as the source filed them. The call rests on the fitted dose curve; in most records, active means well fitted inhibition curve with a large enough effect; inconclusive means small, poorly fitted or top-dose-only effect; inactive means no such curve, though single readings can be large or run the other way.

Test: S16 Schwann cell PMP22 intronic element firefly luciferase assay (AID 624032); further: nearly all actives have a fitted effect of over 30% in size
Summary of the method: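 Rat S16 Schwann cells stably carrying firefly luciferase driven by a PMP22 intronic element, in 10% FBS, treated 24 h at 37 C. ONE-Glo luminescence normalized to PTC124 control and DMSO (0%); curves classed by r2, magnitude and activity.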
Potency means the concentration at half of the fitted maximal effect.

Cc1cc(/C=C\c2ccc3cc(N(C)C)ccc3[n+]2C)c(C)n1-c1ccccc1
Potency: 30.9 nM (active)
